Among all 190,000 compounds or so, about 490 (0.26%) were called active. For the sample, actives were picked, then their nearest neighbours and some compounds at random. A number with no mark means an inactive call. No stated cut-off is given here; in the data, active means fluorescence above about 89; inactive means the rest.

For 100 molecules, fluorescence (KMESF) results are on record in PubChem BioAssay AID1776 (NMMLSC, 2009).

The assay is described as follows: compound fluorescence on glutathione beads, profiling panel, artefact control, biophysical, 488/530 nm, flow cytometry (AID 1776).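 Further: glutathione beads carrying GST-tagged Bcl family fusion proteins plus one bare bead set; values are compound well signal with DMSO vehicle wells as background.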 As to conditions: GSH beads flow cytometry, compound fluorescence 488/530 nm; at 10 µM; active compounds read high. In general terms: In flow cytometry, cells or beads pass a laser one at a time.
For the molecule `O=C(NCc1cccnc1)c1nc(-c2cccs2)no1`, the fluorescence (KMESF) is 15.

As for `O=C(Cc1ccc(-c2ccccc2)cc1)NC(c1ccccc1)c1ccccc1`, the fluorescence (KMESF) is 10.

With `CCC(=O)N1CCC(C(N)=O)(N2CCCCC2)CC1`, the fluorescence (KMESF) was 12.

Regarding `O=C(Cc1c(F)cccc1Cl)Nc1ncc([N+](=O)[O-])s1`, the fluorescence (KMESF) is 18.

Take `CC1(c2ccccc2Cl)NC(=O)N(CC(=O)NC(=O)NCc2ccco2)C1=O` (stereo not given): the fluorescence (KMESF) is 27.

Consider `O=C(NCc1cccs1)C(=O)NCC1OCCCN1S(=O)(=O)c1ccc(F)cc1` (stereo not given), for which the fluorescence (KMESF) is 10.

As to `CCOC(=O)Cc1csc(NC(=O)C(C)(C)C)n1`, the fluorescence (KMESF) was 28.

On to `O=C1N/C(=C/c2cccs2)C(=O)N1Cc1ccc(F)cc1`, for which the fluorescence (KMESF) is 18.

`CCC1C=C(c2ccccc2)C=CN=C1N(CC)CC` (stereo not given): the fluorescence (KMESF) is 5.

Turning to `CCOc1ccc(S(=O)(=O)N(CC(=O)O)c2ccccc2)cc1`, the fluorescence (KMESF) is 264 (active).

With `COc1ccc(C)cc1S(=O)(=O)N(CC(=O)Nc1cccc([N+](=O)[O-])c1)c1ccc(C)cc1`, the fluorescence (KMESF) is 11.

As for `CC[C@H]1OC(=O)[C@H](C)[C@@H](O[C@H]2C[C@@](C)(OC)[C@@H](O)[C@H](C)O2)[C@H](C)[C@@H](O[C@@H]2O[C@H](C)C[C@H](N(C)C)[C@H]2O)[C@](C)(O)C[C@@H](C)[C@@H]2N[C@@H](COCCOC)O[C@H]([C@H]2C)[C@]1(C)O`, the fluorescence (KMESF) is 22.

For `CCc1cccc(CC)c1NC(=O)COc1ccccc1C(=O)c1cc(C#N)c(=O)n(C2CCCCC2)c1`, the fluorescence (KMESF) is 18.

Regarding `COc1ccccc1OCCC(=O)OCC(=O)NC(=O)NC(C)(C)C`, the fluorescence (KMESF) was 260 (active).

For `CN1CCC(OC(=O)COc2ccc(Cl)cc2Cl)CC1`, the fluorescence (KMESF) was 13.

Take `S=c1[nH]ccn1-c1ccc(Cl)cc1`: the fluorescence (KMESF) was 11.

`COc1ccc(S(=O)(=O)N2CN(CCc3ccc(OC)c(OC)c3)c3nc4ccccc4nc32)cc1`: the fluorescence (KMESF) was 15.

Take `COc1ccccc1CNC(=O)CN1CCC(n2cnc3cc(F)ccc32)CC1`: the fluorescence (KMESF) was 10.

Turning to `Cc1cc(C)cc(C(=O)NC2C(=O)N3C(C(=O)O)=C(CSc4nnc(C)s4)CSC23)c1` (stereo not given), the fluorescence (KMESF) is 12.

On to `CN(C)c1ccnc2sc(C(=O)c3ccccc3)c(N)c12`, for which the fluorescence (KMESF) is 7.

For `O=C(/C=C\c1ccc2c(c1)OCO2)NC1(C(=O)Nc2ccc3c(c2)OCCO3)CCCCC1`, the fluorescence (KMESF) was 7.

For `Cc1cc(SCC(=O)NCCN2C(=O)CSC2=O)nc2ccccc12`, the fluorescence (KMESF) was 15.

Take `CCOC(=O)CC(=O)CSc1nc(-c2ccccc2)cc(-c2ccc(Cl)cc2)c1C#N`: the fluorescence (KMESF) is 8.

On to `NC(=O)Cc1ccc2sc(-c3ccccc3)nc2c1`, for which the fluorescence (KMESF) is 4.

`CCN(c1ccccc1)S(=O)(=O)c1ccc(N)cc1`: the fluorescence (KMESF) is 14.

Regarding `CCCC(CCC(=O)OC)(C(=O)OCC)c1csc(N)n1` (stereo not given), the fluorescence (KMESF) is 262 (active).

On to `Cc1ccc(-c2cc(C(=O)N/N=C/C=C/c3ccccc3)n[nH]2)o1`, for which the fluorescence (KMESF) was 7.

Consider `COc1cccc(NC(=O)COC(=O)CCOc2ccccc2OC)c1`, for which the fluorescence (KMESF) was 10.

Turning to `COc1cc(OC)cc(-c2nc3ccccc3c(=O)n2NC(=O)c2cccnc2Cl)c1`, the fluorescence (KMESF) was 10.

Consider `O=C(CSc1nc2ccccc2[nH]1)Nc1nc(-c2ccccc2)c(-c2ccccc2)o1`, for which the fluorescence (KMESF) was 12.

Consider `CC1CCCCC1NC(=O)CN1CCC(O)(c2ccc3c(c2)OCO3)CC1` (stereo not given), for which the fluorescence (KMESF) was 15.

With `CCN1C(=O)/C(=c2\s/c(=C3\Sc4ccccc4N3C)c(=O)n2C)N(C)C1=S`, the fluorescence (KMESF) was 15.

Turning to `O=S(=O)(Nc1cc(S(=O)(=O)N2CCOCC2)ccc1N1CCCC1)c1cccs1`, the fluorescence (KMESF) is 19.

In the case of `Cc1cc(C)nc(Nc2cc([N+](=O)[O-])ccc2C)n1`, the fluorescence (KMESF) is 10.

On to `CCc1nnc(NC(=O)c2nc3nccc(C)n3n2)s1`, for which the fluorescence (KMESF) was 259 (active).

As to `CC(C)(C)NC(=O)CN(C(=O)c1csnn1)c1ccccc1-c1ccccc1`, the fluorescence (KMESF) was 14.

For `COC(=O)C1=C(C)N(C)C(C)=C(C(=O)OC)C1c1cccc(Br)c1`, the fluorescence (KMESF) is 266 (active).

With `CCNC(=O)c1ccc(OCC(=O)Nc2ccc(F)cc2)c(OC)c1`, the fluorescence (KMESF) was 14.

Take `CCOC(=O)CSc1nccc(N(C)C)c1C#N`: the fluorescence (KMESF) was 281 (active).

In the case of `CCCCC(NS(=O)(=O)c1ccc(C)cc1)C(=O)Oc1ccc2c3c(c(=O)oc2c1)CCC3` (stereo not given), the fluorescence (KMESF) was 11.

In the case of `CCOc1ccc(NC(=O)NNC(=O)c2ccc(Cl)cc2Cl)cc1`, the fluorescence (KMESF) is 21.

`Cc1ccc(C(C(=O)NCc2ccco2)N(CC2CCCO2)C(=O)Cn2nnc3ccccc32)cc1` (stereo not given): the fluorescence (KMESF) is 37.

Consider `CCCCCC(=O)Nc1ccc(S(=O)(=O)Nc2ccc(Cl)nn2)cc1`, for which the fluorescence (KMESF) was 11.

As for `Cc1scc(C(=O)NNC(=S)NCC(C)C)c1C`, the fluorescence (KMESF) is 5.

Take `Cc1c(Cl)cccc1NC(=O)CC1SC(=NCC2CCCO2)NC1=O` (stereo not given): the fluorescence (KMESF) was 20.

For the molecule `NC(=O)c1ccc(N2CCOCC2)nc1`, the fluorescence (KMESF) was 10.

`S=C(Nc1cccc(Br)c1)N1CCn2cccc2C1c1cccnc1` (stereo not given): the fluorescence (KMESF) is 15.

In the case of `NS(=O)(=O)c1ccc(NC(=S)NC(=O)c2cccc(Br)c2)cc1`, the fluorescence (KMESF) was 19.

With `CN(c1ccccc1)c1ccc(/C=c2\s/c(=C(/C#N)C(=O)C(C)(C)C)n(Cc3ccco3)c2=O)cc1`, the fluorescence (KMESF) was 145 (active).

As to `COc1cccc(/C=C(/CC(=O)Nc2ccc(N3CCOCC3)cc2)c2nc3ccccc3s2)c1`, the fluorescence (KMESF) was 13.

For the molecule `COc1ccc(COC(=O)N/N=C(\C)CC(=O)Nc2ccc(Cl)cc2)cc1`, the fluorescence (KMESF) is 5.

With `O=C(COC(=O)C1CCCCC1)Nc1ccc([N+](=O)[O-])cc1`, the fluorescence (KMESF) is 25.

`CCOC(=O)CSc1nc2c(sc(=S)n2CCc2ccccc2)c(=O)n1Cc1ccco1`: the fluorescence (KMESF) is 11.

Turning to `Cc1ccc(NS(=O)(=O)c2ccc(C)c(NC(=O)COc3ccc4ccccc4c3)c2)c(C)c1`, the fluorescence (KMESF) was 15.

As for `COc1ccccc1OCCC(=O)OCC(=O)NCc1ccccc1`, the fluorescence (KMESF) is 16.

With `Cc1ccc(-c2cn3cc([N+](=O)[O-])ccc3n2)cc1`, the fluorescence (KMESF) is 13.

Turning to `CCOC(=O)C(NC(C)=O)C(=O)Nc1ccc(OC)cc1` (stereo not given), the fluorescence (KMESF) was 24.

`Cc1ccc(C(=O)O)cc1NC(=O)c1ccc(Cn2nc(C)c(Cl)c2C)o1`: the fluorescence (KMESF) is 15.

In the case of `Cc1ccc(-n2cc3ccc([N+](=O)[O-])cc3n2)cc1`, the fluorescence (KMESF) was 104 (active).

Consider `COc1cc(-c2cc(C(=O)OCC(=O)Nc3ccc4c(c3)OCO4)c3ccccc3n2)cc(OC)c1OC`, for which the fluorescence (KMESF) was 4.

Turning to `CC(C)(C)c1ccc(NC(=O)COC(=O)CCc2nc3ccccc3c(=O)[nH]2)cc1`, the fluorescence (KMESF) was 11.

Regarding `Cc1cccc(OCC(O)CN2CCN(CCN3C(=O)c4cccc5cccc(c45)C3=O)CC2)c1C` (stereo not given), the fluorescence (KMESF) was 13.

Regarding `CCCCCc1nnc(NC(=O)c2ccc(=O)n(C)n2)s1`, the fluorescence (KMESF) is 16.

Turning to `Cc1ccc(CN2CCC(N3CCC(C(=O)NCC4CCCO4)CC3)CC2)o1` (stereo not given), the fluorescence (KMESF) is 22.

On to `CCc1nnc(NC(=O)c2cccs2)s1`, for which the fluorescence (KMESF) is 15.

As for `COC(=O)CC1=NN(c2nc(C)cc(C)n2)C(=O)C1`, the fluorescence (KMESF) was 14.

`CCOC(=O)C1(Cc2cccc(OC)c2)CCN(Cc2csc(C(C)=O)c2)CC1`: the fluorescence (KMESF) was 17.

For the molecule `COc1ccc(CN2C(=O)CC(Cc3ccc(C)cc3)C2=O)cc1OC` (stereo not given), the fluorescence (KMESF) is 10.

On to `CCCCNC(=O)CSc1nc2ccc(NC(=O)CSc3nnc(N)s3)cc2s1`, for which the fluorescence (KMESF) is 17.

Take `Cc1cc([N+](=O)[O-])ccc1NC(=O)c1ccc(NC(=O)C(C)C)cc1`: the fluorescence (KMESF) is 17.

`COc1ccc(/C=N/OCC(=O)N(Cc2ccccc2)c2ccccc2C(=O)O)cc1`: the fluorescence (KMESF) was 6.

Regarding `OCCC1CN(Cc2ccccc2-c2ccco2)CCN1Cc1ccsc1` (stereo not given), the fluorescence (KMESF) is 17.

Consider `CC(C)N1CCC(=NNc2ccc([N+](=O)[O-])cc2S(=O)(=O)N2CCOCC2)CC1`, for which the fluorescence (KMESF) is 18.

Take `COc1ccccc1N(C)S(=O)(=O)c1ccc(Cl)c(C(=O)N2CCC(C(N)=O)CC2)c1`: the fluorescence (KMESF) is 11.

For the molecule `Cc1ccnc2nc(C(=O)Nc3nnc(-c4ccccc4)o3)nn12`, the fluorescence (KMESF) is 14.

As to `Cn1nccc1CNC(=O)c1ccnn1C`, the fluorescence (KMESF) was 9.

For the molecule `C#CCCCc1nc2ccccc2c(=O)n1N`, the fluorescence (KMESF) is 11.

Regarding `CC(=O)Cc1nsc(NC(=O)c2ccc(Cl)cc2Cl)n1`, the fluorescence (KMESF) was 10.

As for `O=C(CSc1nnnn1-c1ccc(O)cc1)N1N=C(c2ccc3ccccc3c2)CC1c1ccccc1` (stereo not given), the fluorescence (KMESF) was 16.

In the case of `Cc1ccc(Cl)cc1NC(=O)COC(=O)C1CCCCC1`, the fluorescence (KMESF) was 249 (active).

Consider `CCc1ccc(CN2C(=O)c3ccccc3C2C(=O)NCC2CCCO2)cc1` (stereo not given), for which the fluorescence (KMESF) is 14.

Regarding `CNC(=O)CSc1nnnn1-c1ccc(C)cc1C`, the fluorescence (KMESF) was 23.

For the molecule `CC(C)CC(=O)NC(=S)Nc1ccc(F)cc1F`, the fluorescence (KMESF) is 10.

Take `Cc1cc(=O)[nH]c(SCc2cccc(F)c2)n1`: the fluorescence (KMESF) was 31.

`O=C(CN1CCN(c2ccc(Cl)cc2)CC1)NCc1cccs1`: the fluorescence (KMESF) is 18.

With `CC(C)(C)NC(=O)CN1CCC(NC(=O)C23CC4CC(CC(C4)C2)C3)CC1`, the fluorescence (KMESF) was 20.

Consider `Cc1ccccc1OCC(O)CN1CCN(c2ccccn2)CC1` (stereo not given), for which the fluorescence (KMESF) was 9.

For `CNc1ccc(NC(C)=O)cc1[N+](=O)[O-]`, the fluorescence (KMESF) is 13.

Turning to `CCCc1c(C)nc2c(Br)cccc2c1Cl`, the fluorescence (KMESF) was 17.

As for `COC(=O)C1NN=C(C(=O)c2ccc(Br)cc2)C1c1cccc(Br)c1` (stereo not given), the fluorescence (KMESF) is 10.

For `COCCNC(=O)C(c1ccc(C)o1)N(Cc1ccccc1)C(=O)Cn1nnc2ccccc21` (stereo not given), the fluorescence (KMESF) was 21.

In the case of `COc1cccc(Cn2cnc3c([N+](=O)[O-])c(C)c(C)cc32)c1`, the fluorescence (KMESF) is 19.

For the molecule `CCOC(=O)CSc1ccccn1`, the fluorescence (KMESF) was 16.

As to `Cc1nc2ccccc2nc(=O)c1NNc1ccc([N+](=O)[O-])cc1`, the fluorescence (KMESF) was 20.

`COc1ccccc1-c1noc(CSc2nc(C)cc(=O)[nH]2)n1`: the fluorescence (KMESF) is 20.

In the case of `OCC(CO)(CO)NCc1ccc(-c2ccccc2)cc1`, the fluorescence (KMESF) is 236 (active).

On to `COc1cc([C@H](Cc2ccccc2)NC(C)=O)oc(=O)c1`, for which the fluorescence (KMESF) was 18.

Regarding `Cc1ccc2c(Cl)c(C(=O)Nc3nn[nH]n3)sc2c1`, the fluorescence (KMESF) was 15.

On to `CCNc1nc(NC(C)C)nc(N2CC(=O)N(CC(=O)OCC)C2=N)n1`, for which the fluorescence (KMESF) is 29.

On to `COc1ccc(C(=O)NNc2cc(C)nc(NNC(=O)c3ccc(OC)cc3)n2)cc1`, for which the fluorescence (KMESF) is 11.
